Screening results as filed in PubChem.
NLRP3 yeast inh = inhibitors of NALP3 inflammasome in yeast; actives 0.39% (n = 330,000); inhibition, % at 10 µM; Yeast reconstituted NLRP3/ASC/caspase-1, beta-gal luminescence, 24 h;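 active means inhibition of 50% or more; inactive means inhibition below 50%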
tim10-1 inh = growth inhibitors of tim10-1 mutant yeast | actives 2.2% (n = 330,000) | inhibition, % at 20 µM | S. cerevisiae tim10-1 ts strain growth, BacTiter-Glo, 24 h;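 active means inhibition of at least 40%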;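 further: mutant grown at 25 °C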
TIM10 inh = growth inhibitors of TIM10 yeast strain | S. cerevisiae TIM10 strain growth, BacTiter-Glo luminescence, 24 h | inhibition, % at 10 µM | actives 1.4% (n = 330,000) | AID 463195;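 active means inhibition of 40% or more at the single tested concentration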;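 further: wild-type TIM10 isogenic control strain grown at permissive 25 °C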
SKKanGAS inh = SKKanGAS growth inhibition; S. pyogenes SKKanGAS, kanamycin growth, BacTiter-Glo, 6 h; inhibition, % at 7.5 µM; actives 1.3% (n = 300,000); AID 1662;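 active means mean replicate score, as percent of positive control median, at least 50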;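 further: strain carries kanamycin resistance gene driven by streptokinase promoter and grows in 40 µg/ml kanamycin; loss of luminescence reflects streptokinase promoter inhibition or plain growth inhibition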
PfHsp90 yeast 2 = reduces growth (ATP signal) of yeast expressing P. falciparum Hsp90; S. cerevisiae expressing PfHsp90, BacTiter-Glo ATP, 48 h; yeast lacking PDR1 and PDR3 efflux regulators; inhibition, % at 9.4 µM; actives 0.32% (n = 310,000); AID 504621;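 active means every replicate shows inhibition above about 80%, whatever the replicate mean, limit read from the data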
tim23-1 inh = inhibits growth of tim23-1 mutant yeast. S. cerevisiae tim23-1 growth, BacTiter-Glo luminescence, 24 h. inhibition, % at 20 µM. actives 1.3% (n = 330,000);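 active means growth inhibition of the mutant yeast at or above 50%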;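 further: temperature-sensitive mutant grown at 25 °C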
tim10-1 confirm = confirmation of tim10-1 mutant yeast growth inhibitors. shares compounds with tim10-1 inh. S. cerevisiae tim10-1 ts strain growth, BacTiter-Glo, 24 h. inhibition, % at 20 µM. actives 56% (n = 7,400). AID 463213;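 active means inhibition of yeast growth at or above a set limit in either of two repeat tests at 20 µM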;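 further: tim10-1 mutant grown at permissive 25 °C to find synthetic lethal compounds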
Of the large screens only hits and unclear results are named; the others gave an inactive call (follow-up assays come after a bar, where shown). Rows were chosen to be rich in hits. Some 4.6% of all compounds tested hit in one or more screens of this group.

C[C@H](NC(=O)c1ccco1)C(=O)Nc1cc(S(=O)(=O)N2CCCC2)ccc1OCC(F)(F)F	none (no result: SKKanGAS inh)
CC(C)c1ccc(NC(=O)CCCN2C(=O)NC(C)(C)C2=O)cc1	tim10-1 inh 57.5 (no result: SKKanGAS inh) | tim10-1 confirm inactive
Cc1ccc(C)c(NC(=S)NNC(=O)c2csc(C(C)C)c2)c1	tim10-1 inh 40 (no result: PfHsp90 yeast 2) | tim10-1 confirm 34
CCOC1(OCC)C(c2ccc(N)cc2)C(C#N)(C#N)C1(OCC)OCC (configuration not stated)	tim10-1 inh 42 (no result: PfHsp90 yeast 2) | tim10-1 confirm inactive
CSc1ncccc1C(=O)Nc1nc(C(C)(C)C)cs1	none
CC(C)(C)c1ccc(C(=O)CC(Sc2ccc(Cl)cc2)C(=O)O)cc1 (configuration not stated)	tim10-1 inh 40.7, PfHsp90 yeast 2 81.3 | tim10-1 confirm 50.8
Cc1ccc(-c2nc3ccccn3c2NCc2ccc3c(c2)OCO3)cc1	tim10-1 inh 47.0 | tim10-1 confirm inactive
C/C(=N\NC(=O)C1COc2ccccc2O1)c1ccc(N2CCOCC2)cc1 (configuration not stated)	none
CC(=O)Oc1ccc(-c2nc(-c3cccnc3)no2)cc1	tim10-1 inh 43.1, SKKanGAS inh inconclusive | tim10-1 confirm 49.0
O=C(COc1ccccc1C(=O)O)Nc1nc2ccc([N+](=O)[O-])cc2s1	none
Cc1ccccc1OCC(=O)N(Cc1ccco1)c1c(N)n(Cc2ccccc2)c(=O)[nH]c1=O	none (no result: SKKanGAS inh)
COc1ccc(C(=O)NC2CCCc3c2cnn3-c2cc(F)cc(F)c2)c(OC)c1OC (configuration not stated)	tim10-1 inh 41 | tim10-1 confirm 28
CCOc1ccc(NC(=O)CC(NCc2ccccn2)C(=O)O)cc1 (configuration not stated)	none
Cc1cc(NC(=O)c2ccc(Cn3nc(C)c(Br)c3C)o2)no1	none
Cn1c(=O)c2c(nc(CN3CCN(c4ccccc4)CC3)n2CCCc2ccccc2)n(C)c1=O	tim10-1 inh 43 (no result: PfHsp90 yeast 2) | tim10-1 confirm inactive
O=C(Nc1ccc(SC(F)F)cc1)c1ccc(F)cc1	none
C=CC[n+]1c(-c2ccc(C)cc2)csc1Nc1c(C)n(C)n(-c2ccccc2)c1=O	tim10-1 inh 41 | tim10-1 confirm inactive
COc1ccccc1N1CCN(C(=O)c2oc3ccc(F)cc3c2C)CC1	tim10-1 inh 42.0 | tim10-1 confirm inactive
CC1CC(C)CN(S(=O)(=O)c2ccc(C(=O)Nc3nnc(C4CC4)o3)cc2)C1 (configuration not stated)	tim10-1 inh 47, SKKanGAS inh 68 | tim10-1 confirm inactive
CC(=O)c1cc(CC(=O)N2CCc3c([nH]c4ccccc34)C2c2ccccn2)cs1 (configuration not stated)	none
C=C(C)C1CC=C(C)/C(=N/NC(=S)Nc2ccccc2)C1 (configuration not stated)	tim10-1 inh 41 | tim10-1 confirm inactive
Fc1cccc(-c2cc3nc4c(c(NCc5ccco5)n3n2)CCCC4)c1	tim10-1 inh 50 | tim10-1 confirm 35
COc1ccc(C)cc1NC(=O)Nc1ccccc1	none
Clc1ccc2c(c1)c1ccccc1n2CN1CCOCC1	tim10-1 inh 53.9 | tim10-1 confirm inactive
Cc1cccc(N2C(=O)CC(Sc3ncn[nH]3)C2=O)c1 (configuration not stated)	none
COc1ccc(C(=O)NC(=S)NNC(=O)c2ccncc2)cc1Br	none (no result: SKKanGAS inh)
Clc1ccccc1CN(Cc1ccccc1)c1ncnc2nc[nH]c12	tim10-1 inh 41, SKKanGAS inh 51 | tim10-1 confirm inactive
Cc1cccc(NC(=S)NCCSc2ccc(Cl)cc2)c1	tim10-1 inh 45.4 | tim10-1 confirm inactive
O=C(Nc1cccc(C(F)(F)F)c1)N(Cc1ccc(Cl)cc1)CC(O)C(F)(F)F (configuration not stated)	tim10-1 inh 47 | tim10-1 confirm inactive
O=C(CCN1CCCCCC1)c1ccccc1	none (no result: SKKanGAS inh)
C=CCN1CC(c2nc3ccccc3n2Cc2cccc3ccccc23)CC1=O (configuration not stated)	tim10-1 inh 45.0 | tim10-1 confirm inactive
CCCN(Cc1ccccc1)C(=S)Nc1cccc(C(F)(F)F)c1	tim10-1 inh 47 | tim10-1 confirm 31
Cc1ccc(-n2ncc3c(SCc4cccc(C)c4)ncnc32)cc1	none
COc1cc2c(c3oc(-c4ccccc4)cc(=O)c13)C=CC(C)(C)O2	tim10-1 inh 47.0 | tim10-1 confirm inactive
CCOc1cc(/C=C2\N=C(C)OC2=O)cc(Br)c1OCC(=O)OC	tim10-1 inh 44 (no result: PfHsp90 yeast 2) | tim10-1 confirm inactive
CC(O)CNc1cnccn1 (configuration not stated)	none
CCOC(=O)C1=C(C)N=c2s/c(=C\c3ccc(OCC(=O)O)cc3)c(=O)n2C1c1ccccc1 (configuration not stated)	none
Cc1occc1-c1nnc(SC(C)C(=O)Nc2ccccc2F)o1 (configuration not stated)	none (no result: SKKanGAS inh)
CCCCOC(=O)CSc1nc(N)c(C#N)c(-c2ccc(OCC)cc2)c1C#N	none
CN1CCN(C2Cc3ccccc3Sc3ccc(Cl)cc32)CC1 (configuration not stated)	tim10-1 inh 52 (no result: SKKanGAS inh) | tim10-1 confirm 36
Cc1ccc(S(=O)(=O)CCC(=O)N(CCCN2CCOCC2)c2nc3ccccc3s2)cc1	tim10-1 inh 42 | tim10-1 confirm 42
CN(NC(=O)c1ccccc1Cl)c1ncc(C(F)(F)F)cc1Cl	none
Cc1c(C)c2ccc(OCC(=O)Nc3ccccn3)c(C)c2oc1=O	none
CC(C)CNC(=O)CSc1nnc(-c2ccc(Cl)cc2)n1N	none
O=C1Nc2ccc(Br)cc2/C1=C/c1ccc(C(=O)O)cc1	none (no result: PfHsp90 yeast 2)
Cc1ccccc1-n1c(SCC(=O)Nc2ccccc2Cl)nc2n[nH]c(C)c2c1=N	tim10-1 inh 41.6 | tim10-1 confirm inactive
CCOC(=O)c1oc2nc(CC(C)C)c3c(c2c1N)CCC3	tim10-1 inh 40 | tim10-1 confirm inactive
CCOC(=O)N1CCC(=NNC(=O)COc2cccc(C)c2)CC1	none
S=c1cnc2ccccc2[nH]1	none
Oc1cc(-c2ccccc2)c2ccccc2c1	tim10-1 inh 54 | tim10-1 confirm 51
CN(C)C(=O)CSc1nnc(-c2cc(-c3cccs3)nc3ccccc23)o1	tim10-1 inh 40 | tim10-1 confirm 38
CN(C)CCCN(C(=O)c1ccc([N+](=O)[O-])s1)c1nc2cc3c(cc2s1)OCCO3	tim10-1 inh 43 | tim10-1 confirm 39
COc1ccc(C(=O)C(CN2CCCC2)c2ccccc2)cc1 (configuration not stated)	tim10-1 inh 44.9 | tim10-1 confirm 43.0
CC1(C)CC2(CCO1)C(Nc1ccccc1)=NC(=S)N2c1ccccc1 (configuration not stated)	none (no result: PfHsp90 yeast 2)
